Results published in the supplement of paper PMC10849652.
Targets with a hit are over-represented here; the source holds about 7,900 in all. About 0.6% of all pairs of compound and target were hits.

Tests used:
Assay in all cases: log2 fold change, soluble protein after heating vs DMSO (PISA); higher = thermal stabilisation; K562 cells, 10 uM, 30 min; active = over 0.2 and 3.5 SD of the protein, either way, in both replicates (recomputed)
saracatinib = compound: CN1CCN(CCOc2cc(OC3CCOCC3)c3c(Nc4c(Cl)ccc5c4OCO5)ncnc3c2)CC1 [saracatinib]
Summary of the method: (§1)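 Aliquots of K562 cells (2×10^6 cells/mL) treated with 10 μM compound for 30 min were heated for 3 min over 48°C-58°C. After pooling and extraction in PBS with 0.5% NP-40 at 4°C, soluble protein from a 21,000xg, 90 min spin was quantified by TMTpro 16plex LC-MS/MS with channel sums equalised. Thermal stability is expressed against control samples, from duplicates, as a log2 fold change.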

sotrastaurin = compound: CN1CCN(c2nc(C3=C(c4c[nH]c5ccccc45)C(=O)NC3=O)c3ccccc3n2)CC1 [sotrastaurin]
Summary of the method: as §1

alvocidib = compound: CN1CC[C@H](c2c(O)cc(O)c3c(=O)cc(-c4ccccc4Cl)oc23)[C@H](O)C1 [alvocidib]
Summary of the method: as §1

Tubastatin A = compound: CN1CCc2c(c3ccccc3n2Cc2ccc(C(=O)NO)cc2)C1 [Tubastatin A]
Summary of the method: as §1

[1] = compound: CNC(=O)C1=CC=CC=C1NC2=NC(=NC=C2Cl)NC3=C(C=C(C=C3)N4CCOCC4)OC
Summary of the method: as §1

defactinib = compound: CNC(=O)c1ccc(Nc2ncc(C(F)(F)F)c(NCc3nccnc3N(C)S(C)(=O)=O)n2)cc1 [defactinib]
Summary of the method: as §1

rucaparib = compound: CNCc1ccc(-c2[nH]c3cc(F)cc4c3c2CCNC4=O)cc1 [rucaparib]
Summary of the method: as §1

[2] = compound: CNc1nc(-c2ccc3c(N)n[nH]c3c2)cc(N2C[C@@H](C(=O)NC3CCCCC3)CC[C@H]2C)n1
Summary of the method: as §1

encorafenib = compound: COC(=O)N[C@@H](C)CNc1nccc(-c2cn(C(C)C)nc2-c2cc(Cl)cc(NS(C)(=O)=O)c2F)n1 [encorafenib]
Summary of the method: as §1

[3] = compound: COC(=O)[C@H](CCSC)NC(=O)C1=C(C=C(C=C1)NC[C@H](CS)N)C2=CC=CC=C2
Summary of the method: as §1

Measured: log2 fold change

XRCC6 (UniProt P12956)
inactive: saracatinib -0.013 | sotrastaurin -0.114 | alvocidib -0.187 | Tubastatin A 0.099 | [1] -0.047 | rucaparib -0.007 | [2] -0.015 | encorafenib 0.048 | [3] -0.041
active: defactinib -0.264

UQCR10 (UniProt Q9UDW1)
UniProt Q9UDW1, sequence (Q9UDW1 whole entry, looked up): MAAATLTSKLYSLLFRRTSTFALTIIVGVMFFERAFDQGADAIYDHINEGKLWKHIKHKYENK
inactive: saracatinib 0.001 | sotrastaurin 0.121 | alvocidib -0.024 | Tubastatin A -0.103 | [1] 0.018 | defactinib 0.039 | rucaparib -0.063 | [2] 0.018 | encorafenib 0.001 | [3] -0.031

TMEM192 (UniProt Q8IY95)
inactive: saracatinib 0.092 | sotrastaurin -0.028 | alvocidib 0.001 | Tubastatin A 0.035 | [1] 0.015 | defactinib -0.016 | rucaparib -0.01 | [2] -0.033 | encorafenib -0.02 | [3] 0.036

TMEM189-UBE2V1 (UniProt I3L0A0)
inactive: saracatinib 0.041 | sotrastaurin 0.157 | alvocidib 0.016 | Tubastatin A -0.007 | [1] -0.004 | defactinib -0.014 | rucaparib -0.059 | [2] -0.038 | encorafenib 0 | [3] 0.018

UBXN10 (UniProt Q96LJ8)
inactive: saracatinib 0.111 | sotrastaurin 0.122 | alvocidib -0.021 | Tubastatin A 0.036 | [1] -0.152 | defactinib 0.254 | rucaparib -0.05 | [2] -0.049 | encorafenib -0.074 | [3] 0.014

TOM1 isoform 2 (UniProt O60784)
inactive: saracatinib 0.033 | sotrastaurin -0.132 | alvocidib 0.001 | Tubastatin A 0.132 | [1] -0.025 | defactinib -0.087 | rucaparib -0.024 | [2] -0.043 | encorafenib 0.009 | [3] 0.089

UBR2 (UniProt Q8IWV8)
UniProt Q8IWV8, sequence (Q8IWV8 whole entry, looked up): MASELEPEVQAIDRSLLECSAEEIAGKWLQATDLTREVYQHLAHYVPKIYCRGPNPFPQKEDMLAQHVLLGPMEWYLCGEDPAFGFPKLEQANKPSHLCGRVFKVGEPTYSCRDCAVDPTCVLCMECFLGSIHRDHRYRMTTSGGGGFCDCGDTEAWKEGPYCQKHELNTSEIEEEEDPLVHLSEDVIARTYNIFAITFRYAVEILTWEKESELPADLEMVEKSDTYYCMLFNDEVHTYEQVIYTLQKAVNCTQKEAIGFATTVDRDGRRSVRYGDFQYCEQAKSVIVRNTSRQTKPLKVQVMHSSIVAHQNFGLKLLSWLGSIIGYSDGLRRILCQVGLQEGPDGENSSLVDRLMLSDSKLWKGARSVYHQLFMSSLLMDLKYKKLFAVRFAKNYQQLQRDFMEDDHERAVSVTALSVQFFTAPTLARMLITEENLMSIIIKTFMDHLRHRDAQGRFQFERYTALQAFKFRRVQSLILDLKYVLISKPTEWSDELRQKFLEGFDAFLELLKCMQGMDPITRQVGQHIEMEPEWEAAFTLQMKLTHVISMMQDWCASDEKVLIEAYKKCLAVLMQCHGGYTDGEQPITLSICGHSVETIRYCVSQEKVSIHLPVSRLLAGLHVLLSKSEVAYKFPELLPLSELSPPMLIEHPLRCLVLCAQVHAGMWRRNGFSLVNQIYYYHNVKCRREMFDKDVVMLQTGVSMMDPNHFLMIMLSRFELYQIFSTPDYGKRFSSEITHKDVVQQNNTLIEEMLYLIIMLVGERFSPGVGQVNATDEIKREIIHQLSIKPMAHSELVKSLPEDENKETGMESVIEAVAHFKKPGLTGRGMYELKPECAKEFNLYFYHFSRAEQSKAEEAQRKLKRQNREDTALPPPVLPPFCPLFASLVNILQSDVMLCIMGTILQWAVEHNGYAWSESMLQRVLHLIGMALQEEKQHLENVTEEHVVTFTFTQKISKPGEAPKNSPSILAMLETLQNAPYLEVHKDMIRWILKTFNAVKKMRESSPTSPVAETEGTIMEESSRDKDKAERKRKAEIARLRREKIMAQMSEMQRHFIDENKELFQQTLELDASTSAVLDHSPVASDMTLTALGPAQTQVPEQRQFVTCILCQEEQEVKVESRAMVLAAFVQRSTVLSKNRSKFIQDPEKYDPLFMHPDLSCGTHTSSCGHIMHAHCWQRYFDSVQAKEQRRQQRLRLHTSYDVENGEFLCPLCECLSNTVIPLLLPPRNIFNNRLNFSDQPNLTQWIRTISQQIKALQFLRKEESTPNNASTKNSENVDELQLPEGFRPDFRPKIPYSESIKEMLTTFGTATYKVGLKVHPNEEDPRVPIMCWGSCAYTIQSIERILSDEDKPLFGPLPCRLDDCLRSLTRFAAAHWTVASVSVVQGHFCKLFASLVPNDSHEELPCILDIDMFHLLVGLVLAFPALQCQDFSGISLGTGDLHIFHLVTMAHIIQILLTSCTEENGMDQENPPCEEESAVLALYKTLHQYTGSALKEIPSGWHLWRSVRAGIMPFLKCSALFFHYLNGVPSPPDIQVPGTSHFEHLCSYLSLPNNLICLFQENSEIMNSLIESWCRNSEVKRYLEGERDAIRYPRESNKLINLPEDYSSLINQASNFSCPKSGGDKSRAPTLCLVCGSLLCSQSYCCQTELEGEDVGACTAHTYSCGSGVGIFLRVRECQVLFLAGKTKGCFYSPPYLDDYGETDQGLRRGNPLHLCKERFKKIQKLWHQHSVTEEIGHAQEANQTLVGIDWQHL
inactive: saracatinib -0.065 | sotrastaurin -0.024 | alvocidib 0.132 | Tubastatin A 0.098 | [1] -0.014 | defactinib -0.052 | rucaparib -0.012 | [2] 0.145 | encorafenib 0.143 | [3] 0.085

TMEM70 (UniProt Q9BUB7)
inactive: saracatinib 0.106 | sotrastaurin 0.028 | alvocidib 0.015 | Tubastatin A 0.011 | [1] 0.142 | defactinib -0.004 | rucaparib -0.057 | [2] -0.001 | encorafenib 0.009 | [3] 0

WASH2P (UniProt Q6VEQ5)
inactive: saracatinib 0.009 | sotrastaurin -0.08 | alvocidib -0.018 | Tubastatin A -0.059 | [1] 0.02 | defactinib -0.004 | rucaparib -0.011 | [2] -0.037 | encorafenib 0.004 | [3] 0.007

TMEM9 (UniProt Q9P0T7)
UniProt Q9P0T7, sequence (Q9P0T7 whole entry, looked up): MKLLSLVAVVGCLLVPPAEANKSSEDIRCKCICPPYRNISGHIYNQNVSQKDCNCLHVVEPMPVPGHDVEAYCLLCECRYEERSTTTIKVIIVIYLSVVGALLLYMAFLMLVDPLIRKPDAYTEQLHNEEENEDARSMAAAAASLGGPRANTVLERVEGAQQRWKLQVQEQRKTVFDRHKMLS
inactive: saracatinib 0.051 | sotrastaurin -0.025 | alvocidib -0.068 | Tubastatin A 0.016 | [1] 0.004 | defactinib -0.014 | rucaparib 0.003 | [2] 0.033 | encorafenib 0.033 | [3] 0.004

TMEM223 (UniProt A0PJW6)
inactive: saracatinib 0.114 | sotrastaurin 0.048 | alvocidib -0.025 | Tubastatin A -0.059 | [1] 0.045 | defactinib 0.015 | rucaparib -0.03 | [2] -0.02 | encorafenib -0.047 | [3] 0.022

TPR (UniProt P12270)
inactive: saracatinib 0.152 | sotrastaurin -0.147 | alvocidib -0.012 | Tubastatin A -0.035 | [1] 0.239 | defactinib 0.005 | rucaparib -0.043 | [2] -0.112 | encorafenib -0.047 | [3] 0.023

UBE4B isoform 4 (UniProt O95155)
inactive: saracatinib 0.018 | sotrastaurin -0.038 | alvocidib -0.104 | Tubastatin A 0.016 | [1] 0.02 | defactinib -0.071 | rucaparib -0.077 | [2] -0.058 | encorafenib 0.01 | [3] -0.001

WDR4 (UniProt P57081)
UniProt P57081, sequence (P57081 whole entry, looked up): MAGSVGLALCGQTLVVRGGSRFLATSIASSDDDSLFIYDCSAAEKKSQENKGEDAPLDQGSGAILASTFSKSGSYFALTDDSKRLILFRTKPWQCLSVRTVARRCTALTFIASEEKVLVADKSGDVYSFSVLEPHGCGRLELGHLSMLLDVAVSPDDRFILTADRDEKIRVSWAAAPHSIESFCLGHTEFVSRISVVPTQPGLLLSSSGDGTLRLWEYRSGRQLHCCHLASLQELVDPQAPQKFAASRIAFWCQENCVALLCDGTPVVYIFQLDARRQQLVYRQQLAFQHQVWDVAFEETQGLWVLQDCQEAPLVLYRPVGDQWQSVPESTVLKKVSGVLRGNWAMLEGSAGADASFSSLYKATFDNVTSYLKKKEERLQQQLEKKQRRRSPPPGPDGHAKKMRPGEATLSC
inactive: saracatinib 0.008 | sotrastaurin 0.071 | alvocidib -0.068 | Tubastatin A 0.018 | [1] -0.022 | defactinib -0.027 | rucaparib -0.079 | [2] 0.024 | encorafenib 0.041 | [3] -0.033

VAMP7 (UniProt P51809)
UniProt P51809, sequence (P51809 whole entry, looked up): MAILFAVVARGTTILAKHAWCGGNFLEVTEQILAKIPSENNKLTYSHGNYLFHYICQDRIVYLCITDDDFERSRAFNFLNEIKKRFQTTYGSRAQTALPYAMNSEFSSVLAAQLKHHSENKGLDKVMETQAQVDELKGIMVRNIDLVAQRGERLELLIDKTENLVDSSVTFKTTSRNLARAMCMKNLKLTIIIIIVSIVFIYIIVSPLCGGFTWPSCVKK
inactive: saracatinib 0.029 | sotrastaurin 0.012 | alvocidib -0.019 | Tubastatin A -0.001 | [1] 0.03 | defactinib -0.028 | rucaparib -0.027 | [2] -0.022 | encorafenib 0.029 | [3] -0.011

XPNPEP1 isoform 3 (UniProt Q9NQW7)
inactive: saracatinib 0.002 | sotrastaurin -0.005 | alvocidib -0.076 | Tubastatin A -0.125 | [1] -0.027 | defactinib -0.07 | rucaparib -0.033 | [2] -0.012 | encorafenib -0.008
active: [3] 0.352

TXNIP (UniProt Q9H3M7)
UniProt Q9H3M7, sequence (Q9H3M7 whole entry, looked up): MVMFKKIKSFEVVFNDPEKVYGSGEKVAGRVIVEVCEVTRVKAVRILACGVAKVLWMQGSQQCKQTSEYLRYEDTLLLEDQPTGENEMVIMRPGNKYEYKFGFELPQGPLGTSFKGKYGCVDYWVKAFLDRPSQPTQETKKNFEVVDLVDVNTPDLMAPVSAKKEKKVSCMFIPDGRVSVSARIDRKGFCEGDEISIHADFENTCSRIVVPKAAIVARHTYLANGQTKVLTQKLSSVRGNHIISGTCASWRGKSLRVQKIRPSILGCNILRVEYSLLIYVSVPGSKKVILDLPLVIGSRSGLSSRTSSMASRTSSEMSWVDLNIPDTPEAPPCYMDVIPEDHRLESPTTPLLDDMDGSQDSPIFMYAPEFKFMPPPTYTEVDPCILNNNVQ
inactive: saracatinib -0.074 | sotrastaurin 0 | alvocidib -0.307 | Tubastatin A 0.06 | [1] 0.179 | defactinib -0.085 | rucaparib -0.026 | [2] 0.243 | encorafenib 0.01 | [3] 0.07

TPM2 (UniProt P07951)
UniProt P07951, sequence (P07951 whole entry, looked up): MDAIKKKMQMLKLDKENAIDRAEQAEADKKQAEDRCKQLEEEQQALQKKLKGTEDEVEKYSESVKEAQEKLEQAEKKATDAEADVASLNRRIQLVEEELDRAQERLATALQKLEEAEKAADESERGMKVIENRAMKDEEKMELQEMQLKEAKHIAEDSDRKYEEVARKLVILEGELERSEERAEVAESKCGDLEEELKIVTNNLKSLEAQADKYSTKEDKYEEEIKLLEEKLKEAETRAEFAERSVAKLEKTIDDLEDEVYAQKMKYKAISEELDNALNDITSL
inactive: saracatinib 0.177 | sotrastaurin -0.033 | alvocidib -0.078 | Tubastatin A -0.012 | [1] 0.004 | defactinib 0.042 | rucaparib -0.027 | [2] -0.026 | encorafenib -0.006 | [3] 0.102

USP3 (UniProt Q9Y6I4)
UniProt Q9Y6I4, sequence (Q9Y6I4 whole entry, looked up): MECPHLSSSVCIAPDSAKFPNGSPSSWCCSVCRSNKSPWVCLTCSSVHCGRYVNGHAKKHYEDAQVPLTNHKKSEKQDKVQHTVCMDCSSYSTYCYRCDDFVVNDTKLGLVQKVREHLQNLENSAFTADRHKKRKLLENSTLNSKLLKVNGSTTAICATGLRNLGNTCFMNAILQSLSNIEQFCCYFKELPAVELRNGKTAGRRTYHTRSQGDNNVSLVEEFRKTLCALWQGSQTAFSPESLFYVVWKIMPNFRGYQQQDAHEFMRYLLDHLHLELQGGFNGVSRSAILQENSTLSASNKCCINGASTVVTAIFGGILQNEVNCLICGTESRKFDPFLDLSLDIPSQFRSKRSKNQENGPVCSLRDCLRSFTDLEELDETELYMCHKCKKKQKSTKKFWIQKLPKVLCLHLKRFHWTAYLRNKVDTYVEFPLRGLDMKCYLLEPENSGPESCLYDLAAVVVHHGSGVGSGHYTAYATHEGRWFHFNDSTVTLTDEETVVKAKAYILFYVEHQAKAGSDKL
inactive: saracatinib 0.16 | sotrastaurin 0.074 | alvocidib -0.288 | Tubastatin A -0.181 | [1] -0.118 | defactinib -0.205 | rucaparib 0.042 | [2] 0.155 | encorafenib -0.008 | [3] -0.092

USP7 (UniProt Q93009)
inactive: saracatinib -0.087 | sotrastaurin -0.083 | alvocidib -0.147 | Tubastatin A 0.023 | [1] -0.106 | defactinib -0.104 | rucaparib 0.03 | [2] 0.152 | encorafenib 0.057 | [3] -0.06

TRAPPC8 (UniProt Q9Y2L5)
inactive: saracatinib -0.017 | sotrastaurin -0.044 | alvocidib -0.055 | Tubastatin A -0.004 | [1] 0.014 | defactinib -0.104 | rucaparib 0.074 | [2] 0.008 | encorafenib 0.032 | [3] -0.032

VDAC1 (UniProt P21796)
UniProt P21796, sequence (P21796 whole entry, looked up): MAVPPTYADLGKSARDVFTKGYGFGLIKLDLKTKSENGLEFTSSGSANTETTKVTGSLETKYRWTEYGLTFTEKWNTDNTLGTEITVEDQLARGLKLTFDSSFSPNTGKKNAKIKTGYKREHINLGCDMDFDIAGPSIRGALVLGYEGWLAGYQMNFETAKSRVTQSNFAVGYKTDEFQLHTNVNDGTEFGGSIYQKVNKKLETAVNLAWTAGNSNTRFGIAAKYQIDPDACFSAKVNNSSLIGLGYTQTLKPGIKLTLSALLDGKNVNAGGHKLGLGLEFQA
inactive: saracatinib 0.074 | sotrastaurin 0.035 | alvocidib 0.016 | Tubastatin A -0.014 | [1] 0.011 | defactinib 0.005 | rucaparib -0.022 | [2] -0.026 | encorafenib -0.03 | [3] 0.014

WDR18 (UniProt Q9BV38)
inactive: saracatinib 0.057 | sotrastaurin -0.001 | alvocidib -0.027 | Tubastatin A 0.008 | [1] -0.032 | defactinib -0.051 | rucaparib -0.009 | [2] -0.038 | encorafenib 0.001 | [3] 0.003

TXNL4B (UniProt Q9NX01)
UniProt Q9NX01, sequence (Q9NX01 whole entry, looked up): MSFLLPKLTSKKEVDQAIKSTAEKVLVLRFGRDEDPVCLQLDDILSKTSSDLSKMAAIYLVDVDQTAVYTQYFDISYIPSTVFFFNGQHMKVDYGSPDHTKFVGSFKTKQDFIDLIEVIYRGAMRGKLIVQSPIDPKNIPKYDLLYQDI
inactive: saracatinib -0.053 | sotrastaurin 0.189 | alvocidib -0.073 | Tubastatin A 0.03 | [1] 0.02 | defactinib -0.093 | rucaparib 0.022 | [2] -0.062 | encorafenib -0.021 | [3] -0.199

TTC4 (UniProt O95801)
inactive: saracatinib -0.09 | sotrastaurin -0.11 | alvocidib -0.146 | Tubastatin A 0.055 | [1] 0.078 | defactinib -0.169 | rucaparib 0.04 | [2] 0.051 | encorafenib 0.049 | [3] -0.055

TRAPPC2L (UniProt Q9UL33)
active: [1] -0.376
inactive: saracatinib -0.07 | sotrastaurin -0.101 | alvocidib -0.015 | Tubastatin A 0.011 | defactinib -0.032 | rucaparib 0.03 | [2] -0.026 | encorafenib 0.012 | [3] -0.042

UBA6
inactive: saracatinib -0.006 | sotrastaurin -0.125 | alvocidib -0.08 | Tubastatin A -0.047 | [1] 0.041 | defactinib -0.089 | rucaparib 0.024 | [2] 0.011 | encorafenib 0.049 | [3] -0.032

UBAP2L isoform 5 (UniProt Q14157)
inactive: saracatinib 0.017 | sotrastaurin 0.013 | alvocidib 0.038 | Tubastatin A -0.006 | [1] -0.096 | defactinib 0.009 | rucaparib 0.018 | [2] -0.006 | encorafenib -0.018 | [3] 0.015

UTP4 (UniProt Q969X6)
UniProt Q969X6, sequence (Q969X6 whole entry, looked up): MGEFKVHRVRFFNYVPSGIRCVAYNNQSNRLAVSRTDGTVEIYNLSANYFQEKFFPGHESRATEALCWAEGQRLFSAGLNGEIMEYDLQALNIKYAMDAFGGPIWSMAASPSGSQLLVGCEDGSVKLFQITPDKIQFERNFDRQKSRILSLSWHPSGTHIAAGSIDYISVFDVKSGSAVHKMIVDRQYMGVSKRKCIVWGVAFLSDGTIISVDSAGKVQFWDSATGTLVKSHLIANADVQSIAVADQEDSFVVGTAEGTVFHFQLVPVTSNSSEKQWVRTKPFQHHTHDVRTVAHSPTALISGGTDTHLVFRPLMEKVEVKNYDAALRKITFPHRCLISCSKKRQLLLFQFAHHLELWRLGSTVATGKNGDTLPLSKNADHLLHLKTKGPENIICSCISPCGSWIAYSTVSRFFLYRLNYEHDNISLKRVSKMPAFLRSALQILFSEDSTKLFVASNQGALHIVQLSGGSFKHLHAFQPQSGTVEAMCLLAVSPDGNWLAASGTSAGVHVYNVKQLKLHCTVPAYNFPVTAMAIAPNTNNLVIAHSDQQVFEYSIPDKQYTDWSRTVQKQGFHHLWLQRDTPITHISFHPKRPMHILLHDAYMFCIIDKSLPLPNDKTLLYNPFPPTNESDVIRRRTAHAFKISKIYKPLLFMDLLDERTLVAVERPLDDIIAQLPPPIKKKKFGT
inactive: saracatinib 0.05 | sotrastaurin 0.013 | alvocidib 0.104 | Tubastatin A -0.097 | [1] 0.015 | defactinib 0.178 | rucaparib 0.086 | [2] 0.002 | encorafenib -0.016 | [3] 0.041

TMEM120A (UniProt Q9BXJ8)
active: rucaparib -0.559
inactive: saracatinib 0.036 | sotrastaurin -0.098 | alvocidib -0.084 | Tubastatin A 0.069 | [1] -0.013 | defactinib -0.104 | [2] -0.036 | encorafenib 0.184 | [3] -0.047
